Source: PubChem BioAssay (NCI)
About 83,000 compounds went through this panel and 20% of them were active in at least one assay; those are over-represented in the sample as a whole.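 The test compound was applied at a single concentration to cells in 96-well plates for 48 hours, and percent growth was recorded.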 Unmarked numbers belong to inactive results. Active and inactive are the calls of the source. The calls were made as follows: active = growth percent below 10; inactive = the rest.

What was measured:
Assay in all cases: NCI-60 one-dose screen, 48 h (100 = growth as untreated, 0 = no growth, -100 = all killed)
Conditions in all cases: 10 µM unless noted
DU-145 prostate = tested on: DU-145 prostate
K-562 leukemia = tested on: K-562 leukemia
MALME-3M melanoma = tested on: MALME-3M melanoma
MDA-MB-231 breast = tested on: MDA-MB-231 breast
RXF 393 renal = tested on: RXF 393 renal
SF-268 CNS = tested on: SF-268 CNS
SF-295 CNS = tested on: SF-295 CNS
SF-539 CNS = tested on: SF-539 CNS
UACC-257 melanoma = tested on: UACC-257 melanoma
M14 melanoma = tested on: M14 melanoma

Structure (SMILES)	growth (DU-145 prostate)	growth (K-562 leukemia)	growth (MALME-3M melanoma)	growth (MDA-MB-231 breast)	growth (RXF 393 renal)	growth (SF-268 CNS)	growth (SF-295 CNS)	growth (SF-539 CNS)	growth (UACC-257 melanoma)	growth (M14 melanoma)
Cc1cc(Nc2cc(N3CCN(C)CC3)nc(/C=C/c3ccccc3)n2)n[nH]1	26.9%	-18.8% (active)	-60.6% (active)	9.8% (active)	-86.6% (active)	-26.1% (active)	-17% (active)	-79.1% (active)	-73.4% (active)	-76.6% (active)
O=C(COc1cccc(/C=C2\Cc3ccc(Cl)cc3C2=O)c1)Nc1nccs1	108%	89.5%	116%	71.7%	107%	108%	119%	79.9%	110%	107%
COc1ccc(Cl)c(Nc2nc3ccccc3nc2NS(=O)(=O)c2cccc(NC(=O)C(C)(C)N)c2)c1	62.4%	63.3%	69.5%	68.3%	-10.2% (active)	49.8%	12.2%	13.7%	56.9%	51.7%
O=C(Nc1ccc(-c2ccnc(Nc3ccc(N4CCOCC4)cc3)n2)cc1)[C@@H]1CCCN1	67.1%	16%	71.5%	48.6%	5.11% (active)	55.6%	35.9%	25.3%	16.8%	51.7%
O=C(Cc1ccc(/C=C/C(=O)c2ncc[nH]2)cc1)Nc1ccc(S(F)(F)(F)(F)F)cc1	78.5%	17.8%	88%	70.4%	94.7%	80%	80.8%	93.2%	103%	67.7%
O=C(CNc1nnc(-c2ccc(Cl)cc2)o1)Nc1ccc(-c2nc3ccccc3s2)cc1	98.5%	85.6%	88.7%	98.8%	100%	77.3%	102%	97%	103%	102%
CO[C@H]1C[C@@H]2CC[C@@H](C)[C@@](O)(O2)C(=O)C(=O)N2CCCC[C@H]2C(=O)O[C@H]([C@H](C)C[C@@H]2CC[C@@H](OP(C)(C)=O)[C@H](OC)C2)CC(=O)[C@H](C)/C=C(\C)[C@@H](O)[C@@H](OC)C(=O)[C@H](C)C[C@H](C)\C=C/C=C/C=C/1C	46%	48.4%	40.4%	71.7%	18.9%	62.9%	23.5%	41.8%	30.7%	66.4%
Cc1cc(C2(c3ccc(O)c(C)c3)OS(=O)(=O)c3ccccc32)ccc1O	122%	104%	91.7%	102%	98.5%	112%	105%	99%	100%	99.9%
Cn1cc(-c2cnn3c(N)c(Br)c([C@@H]4CCCNC4)nc23)cn1	37.1%	17.9%	50.4%	35.3%	-2.46% (active)	60.1%	24.1%	22.6%	70.7%	33.4%
Cc1ccc(NC(=O)Nc2ccc(Nc3ncnc4sc5c(c34)CCOC5)cc2)cc1Cl	114%	108%	98.2%	88.5%	95.5%	103%	96%	84.4%	88.8%	99.1%
O=C1NC(=O)/C(=C/c2ccc3nccc(-c4ccncc4)c3c2)S1	2.86% (active)	5.97% (active)	-42.7% (active)	-13.3% (active)	-74.2% (active)	-11.5% (active)	-48.2% (active)	-61.5% (active)	-33.5% (active)	-45.5% (active)
COc1cc2cc(NCc3ccc(F)cc3)nc(C)c2cc1OC	58.1%	11.7%	87.7%	45.9%	59.7%	50.7%	40.7%	-4.69% (active)	88.8%	32.2%
COc1ncc(-c2ccc3nccc(-c4ccnnc4)c3c2)cc1NS(=O)(=O)c1ccc(F)cc1F	10.8%	3.76% (active)	-34.2% (active)	5.98% (active)	-58.5% (active)	6.46% (active)	-27.3% (active)	-47.2% (active)	-36.2% (active)	-7.62% (active)
Clc1ccc(C(Cn2ccnc2)OCc2ccsc2Cl)c(Cl)c1 (stereo not given)	90.3%	16%	65.8%	70.9%	27.8%	67.5%	37.6%	72.5%	59.7%	41.4%
COCc1c(-c2ccc(NC(=O)Nc3cc(C(F)(F)F)ccc3F)c(F)c2)c2c(N)ncnn2c1CN1CCOCC1	-4% (active)	1.74% (active)	-37% (active)	-50% (active)	-88.4% (active)	-14.5% (active)	-54.2% (active)	-71.5% (active)	-9.75% (active)	-41% (active)
CN1[C@@H]2CC[C@H]1/C(=C\c1ccccc1)C1=C2[C@@H](c2ccccc2)C(C#N)=C(N)O1	51.5%	64.4%	88.8%	94.9%	63%	77%	83.8%	97.8%	54.6%	75.6%
CCN1CCN(Cc2ccc(NC(=O)Nc3nc(-c4cc(OC)c(OC)c(OC)c4)cs3)cc2C(F)(F)F)CC1	38.7%	-9.87% (active)	-49.8% (active)	-13.8% (active)	22.6%	34.8%	-38% (active)	-6.61% (active)	-13.1% (active)	-78.6% (active)
COc1cc2c(Nc3ccc(Br)cc3F)ncnc2cc1OCC1CCN(C)CC1	33%	3.22% (active)	-52.3% (active)	9.67% (active)	-38.2% (active)	30.5%	45.8%	-58.4% (active)	-85.9% (active)	-82.5% (active)
Cn1c(Nc2ccc(C(F)(F)F)cc2)nc2cc(Oc3ccnc(-c4ncc(C(F)(F)F)[nH]4)c3)ccc21	60.4%	61.8%	-11.7% (active)	51.7%	7.28% (active)	46.1%	54.1%	21.2%	11.9%	15.7%
C/C(=C(/c1ccc(Cl)cc1)c1ccc(OCCN2CCCC2)cc1)c1ccccc1	86.4%	6.72% (active)	62.4%	61.3%	66.6%	87.9%	77.5%	58.8%	44.7%	28.3%
COc1cc2nc(Nc3cccc(Cl)c3)nc(N)c2cc1OC	32.3%	24%	107%	60.3%	45.4%	77.1%	108%	90.3%	90.3%	78.4%
CNC(=O)c1cc(Oc2ccc(NC(=O)Nc3ccc(Cl)c(C(F)(F)F)c3)c(F)c2)ccn1	14.9%	-3.75% (active)	-36.3% (active)	-57.2% (active)	-31.3% (active)	-30.6% (active)	-47.4% (active)	-71.7% (active)	-50.3% (active)	-28.1% (active)
Cc1cc2c(F)c(Oc3ncnn4cc(OC[C@@H](C)OC(=O)[C@H](C)N)c(C)c34)ccc2[nH]1	66.5%	41.5%	11.4%	39.8%	43.8%	74.7%	77.6%	73.5%	-15.9% (active)	16.3%
C=CCn1c(=O)c2cnc(Nc3ccc(N4CCN(C)CC4)cc3)nc2n1-c1cccc(C(C)(C)O)n1	17.2%	1.55% (active)	44.8%	9.62% (active)	-27.1% (active)	30.7%	34.8%	-26.3% (active)	46.1%	9.79% (active)
CN1CCC(CNc2ccc3ncc(-c4cccc(OC(F)(F)F)c4)n3n2)CC1	22.5%	-47.3% (active)	-90.2% (active)	-80.3% (active)	-70.7% (active)	-33.1% (active)	-71.2% (active)	-91.4% (active)	-87.4% (active)	-73.3% (active)
